# Results taken from PMC4336329 (PLoS ONE, 2015).
# Screen size: about 310,000 compounds; about 14,000 (4.5%) showed an effect of 50% or more. Effects have a minus sign here. What follows is part of a selection rich in strong results, with near analogues and random picks from the rest.
# Molecular target: human ether-à-go-go-related gene (hERG) potassium channel (human, UniProt Q12809)
# Assay: primary screen, population patch clamp on CHO cells stably expressing hERG; higher = less effect of the substance
# 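Note: peak tail current of the secondary pulse compared with the same well before compound.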
# Chain of human ether-à-go-go-related gene (hERG) potassium channel (Q12809 whole entry, looked up): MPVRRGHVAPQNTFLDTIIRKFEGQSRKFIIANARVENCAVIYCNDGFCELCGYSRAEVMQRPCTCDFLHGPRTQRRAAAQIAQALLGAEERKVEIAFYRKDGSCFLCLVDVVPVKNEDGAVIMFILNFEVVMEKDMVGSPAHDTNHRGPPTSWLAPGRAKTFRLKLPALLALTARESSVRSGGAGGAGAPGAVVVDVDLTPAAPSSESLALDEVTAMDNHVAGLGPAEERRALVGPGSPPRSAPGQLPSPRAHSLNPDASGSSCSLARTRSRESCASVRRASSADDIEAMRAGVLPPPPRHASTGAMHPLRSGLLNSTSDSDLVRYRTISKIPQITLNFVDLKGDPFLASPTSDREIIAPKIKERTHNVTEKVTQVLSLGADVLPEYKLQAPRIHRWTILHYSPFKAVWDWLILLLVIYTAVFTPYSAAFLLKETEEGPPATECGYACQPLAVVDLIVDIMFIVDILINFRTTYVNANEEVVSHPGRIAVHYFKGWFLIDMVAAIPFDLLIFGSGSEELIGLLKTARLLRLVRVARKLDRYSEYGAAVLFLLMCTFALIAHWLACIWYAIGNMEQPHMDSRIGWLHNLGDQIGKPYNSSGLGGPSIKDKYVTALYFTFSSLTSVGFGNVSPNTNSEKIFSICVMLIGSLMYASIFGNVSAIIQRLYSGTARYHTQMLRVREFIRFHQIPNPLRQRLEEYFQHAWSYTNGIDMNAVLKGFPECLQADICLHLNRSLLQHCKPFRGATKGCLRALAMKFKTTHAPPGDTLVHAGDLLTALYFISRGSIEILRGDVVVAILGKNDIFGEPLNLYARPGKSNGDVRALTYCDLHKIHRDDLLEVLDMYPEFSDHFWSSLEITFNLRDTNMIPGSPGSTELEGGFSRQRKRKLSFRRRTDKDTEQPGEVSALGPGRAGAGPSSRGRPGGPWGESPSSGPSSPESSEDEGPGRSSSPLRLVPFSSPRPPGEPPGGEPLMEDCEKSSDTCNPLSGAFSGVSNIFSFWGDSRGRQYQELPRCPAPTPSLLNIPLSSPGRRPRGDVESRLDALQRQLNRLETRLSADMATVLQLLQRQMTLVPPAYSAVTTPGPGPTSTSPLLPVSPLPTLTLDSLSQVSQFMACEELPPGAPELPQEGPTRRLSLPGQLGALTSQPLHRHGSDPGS
row,Structure (SMILES),"hERG current change (%, negative = inhibition) at 10uM [%]"
1,O=C(CCNC(=O)c1ccco1)Nc1ccc(OC(F)F)cc1,-23.8
2,Cc1cc(C(=O)NCCC2=CCCCC2)c(C)o1,7.75
3,CCOC(=O)NC(c1ccc(C(C)C)cc1)C(Cl)(Cl)Cl (stereo not shown),1.44
4,O=C(Cc1ccc(F)cc1)N1CCC(CC2CC(c3ccc(Cl)cc3)=NO2)(C(=O)NCC2CCCCC2)CC1 (stereo not shown),-72.3
5,S=C(NCc1ccc(Cl)cc1Cl)Nc1ccccc1,10.1
6,N=c1c(-c2nc3ccccc3[nH]2)cc(C(=O)c2cccs2)nn1-c1ccc(Cl)cc1,8.51
7,Cn1c2c(c(=O)n(C)c1=O)C(c1ccc(Br)cc1)Nc1ccccc1O2 (stereo not shown),-19.4
8,Cc1sc2ncn(CC(=O)NCCCC(=O)N3CCN(c4ccccc4F)CC3)c(=O)c2c1C,-20.9
9,CCOc1cc(CNC2CCCC2)cc(Cl)c1OCc1ccccc1.Cl,-10.3
10,CC1(c2nnc(Cc3ccccc3)o2)CC(c2cccc(F)c2)=NO1 (stereo not shown),-3.35
11,COc1ccccc1N(CC(=O)NC1CCCCC1)C(=O)CCC(=O)Nc1nccs1,-2.17
12,O=C(CN1CCC(C(=O)c2ccc3c(c2)OCCO3)CC1)Nc1ccccc1F,-0.724
13,O=C(Nc1ccc(Cl)cc1)N(CCCN1CCOCC1)Cc1cccs1,-70.7
14,O=C(CNCC1CCCCC1)Nc1ccc(N2CCCCC2)cc1.O=C(O)C(=O)O,-17.3
15,CC(NC(=O)C12CC3CC(C1)CC(n1cncn1)(C3)C2)C12CC3CC(CC(C3)C1)C2 (stereo not shown),-61.9
16,COc1ccc(N2CCN(C3CCCN(Cc4ccc(F)cc4)C3)CC2)cc1 (stereo not shown),-32.8
17,COc1ccc(S(=O)(=O)N2CCN(c3ccccc3OC)CC2)cc1C(=O)N1CCCCC1,7.51
18,O=C(Cc1noc2ccccc12)Nc1ccccn1,6.57
19,CCOC(=O)C1(Cc2ccccc2)CCN(Cc2cc(=O)c3ccccc3[nH]2)CC1,13.5
20,Cc1c(/C=N/n2cnnc2)c2ccccc2n1C,1.25
21,CCNC(=S)N/N=C(\C)c1ccc2c(c1)OCCO2,13.4
22,COc1ccc2[nH]c3c(c2c1)CCN1C(=O)N([C@@H](C)C(=O)NCc2ccco2)C(=O)[C@]31C,-53.8
23,COc1cc(/C=N/n2cnnc2)ccc1OS(=O)(=O)c1ccccc1[N+](=O)[O-],-51
24,COCCN(C(=O)CCC(=O)Nc1ccccn1)C(C(=O)NC(C)C)c1ccc(Cl)cc1 (stereo not shown),-5.58
25,CCOC(=O)c1sc(NC(=O)C2C3C=CC(C3)C2C(=O)O)nc1C (stereo not shown),16.2
